This is an account of results in PubChem BioAssay (NCI).

The structures appear in SMILES notation. Several values for one entry are separate records, joined by “and”; a condition that tells them apart may be missing. Equal values may be shown once. About 83,000 compounds went through this panel and 20% of them were active in at least one assay; those are over-represented in the sample as a whole.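 Single-concentration screen, 48 h exposure, 96-well plates. Endpoint: percent growth. Below 10 = active.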 Activity calls are given as the source filed them.

The test system of this experiment is HL-60(TB) leukemia. Nature of the experiment: NCI-60 one-dose screen, 48 h (100 = growth as untreated, 0 = no growth, -100 = all killed). The conditions noted are these: 10 µM unless noted.

For `O=C1CC2(O)CSc3nc(=O)cc(n32)N1` (configuration not stated), the growth is 100% (inactive). Under `Cc1nc(N)sc1-c1ccnc(Nc2ccc(N3CCOCC3)cc2)n1` stands 43.9% (inactive). For the compound `COc1ccc(-c2nnc(SCC(=O)Nc3ccc(C(=O)/C=C/c4ccccc4)cc3)o2)cc1OC`, the growth was 90% (inactive). As for `CCCCCCCCCCCCCCCCN(CC)CC`, the growth is -61.2% (active).

Consider `O=C(Nc1cccc(-c2cccc(F)c2)c1)C1CCN(Cc2cccc3cccnc23)CC1`, for which the growth was 28% (inactive).

Regarding `O=c1cc(-c2ccccc2)oc2cc(OCc3cn(Cc4ccc(F)cc4)nn3)cc(O)c12`, the growth is 104% [100 µM] (inactive). Under `O=C1c2cccc3cccc(c23)C(=O)N1N1C(=O)c2cccc3c(N4CCOCC4)ccc(c23)C1=O` stands 125% (inactive). In the case of `NC1CCC(Nc2nc(NCc3ccc(-c4cccs4)nc3)c3ncn(C4CCCC4)c3n2)CC1` (configuration not stated), the growth is -29.7% (active). As for `CC(C)=NNc1ccc([N+](=O)[O-])cc1[N+](=O)[O-]`, the growth is 57.5% (inactive).

As to `O=C1c2ccc3c4ccc5c6c(ccc(c7ccc(c2c37)C(=O)N1CCC[P+](c1ccccc1)(c1ccccc1)c1ccccc1)c64)C(=O)N(CCC[P+](c1ccccc1)(c1ccccc1)c1ccccc1)C5=O`, the growth was 54.6% (inactive). As to `COC(=O)CCCNC(=O)C(=O)c1c(O)c(O)c(C(C)C)c2cc(C)c(-c3c(C)cc4c(C(C)C)c(O)c(O)c(C(=O)C(=O)NCCCC(=O)OC)c4c3O)c(O)c12`, the growth is 11.3% (inactive). On to `O=S(=O)(Nc1cc(Br)c(O)c2ccccc12)c1ccc(F)cc1`, for which the growth was -26.9% (active). As for `O=C(Nn1c2c(sc1=NCc1ccccc1)C(=O)c1ccccc1C2=O)c1cc2ccc1CCc1ccc(cc1)CC2`, the figure is 27% (inactive); as for `Cc1ccc(-c2csc(NC(=O)CN3CCN(c4cc5c(cc4F)c(=O)c(C(=O)O)cn5C4CC4)CC3)n2)cc1`, -56.3% (active); as for `Oc1c(Cl)cc(Cl)c2cccnc12`, 56.4% (inactive) and 5.89% (active). Under `CCOC(=O)c1cc(C)[nH]c(=O)c1C#N` stands 121% (inactive); under `Clc1ccc(/C=N\N=c2\scc(-c3ccc(Cl)cc3)n2/N=C/c2ccc(Cl)cc2)cc1`, 84.5% (inactive). Regarding `O=C(CCc1ccc(O)cc1)N/N=C/c1cc(Br)ccc1O`, the growth is -6.29% (active). Under `COc1ccc(/C=C2\C(=O)N=C3N2NC(c2cc(Br)ccc2O)C=C(C)N3c2ccccc2)cc1` (configuration not stated) stands 99% (inactive); under `Nc1c(C(=O)Nc2ccncc2)sc2nc3c(cc12)C(O)CCC3` (configuration not stated), 95.4% (inactive); under `C=CCOc1c(Br)cc(Br)cc1Br`, 76.2% (inactive). As for `O=C(Nc1cccc(Cn2c(=O)[nH]c3ccc(Oc4ncccn4)cc3c2=O)c1)c1ccc(Cl)cc1`, the figure is 64.2% (inactive); as for `O/N=C/c1ccc(O)cc1O`, 96.9% (inactive); as for `O=C(N/N=C/c1cccnc1)c1ccccc1Nc1cccc(C(F)(F)F)c1`, 64.8% (inactive).

As for `CCCCCCNC(=O)Oc1ccc(/C(=C(/CC)Cc2ccccc2)c2ccc(OCCN(CC)CC)cc2)cc1`, the growth is 55.2% (inactive). As to `COc1ccc2occ(C3=C(c4c[nH]c5ccccc45)C(=O)N(O)C3=O)c2c1`, the growth was 97.3% (inactive).

Take `CCC(/C=C\C(C)=O)CC`: the growth was 104% (inactive). As for `Fc1cc2c(cc1Cl)N(c1ncnc3ccc(-c4cnc5[nH]ncc5c4)cc13)CC2`, the figure is 66.5% (inactive).

`C#CC[C@@H]1C[C@]2(C)[C@H]3CC=C4[C@H]5CC(C)(C)CC[C@]5(C(=O)NCCCCN)CC[C@@]4(C)[C@]3(C)CC[C@H]2C(C)(C)[C@H]1OC(C)=O`: the growth was -46.5% (active). Regarding `C=COC(=O)CCOCC(CC)CCCC` (configuration not stated), the growth was 91.8% (inactive). As for `CCN(CC)c1ccc(\C=N/N=C(N)/C(N)=N\N=C/c2ccc(N(CC)CC)cc2)cc1`, the figure is 112% (inactive); as for `CC/C(=C(/c1ccc(OCCN(C)C)cc1)c1ccc(OC(=O)CCCCCCCCC(=O)c2c(C)[nH]c(/C=C3\N=C(c4ccc[nH]4)C=C3OC)c2C)cc1)c1ccccc1`, 76.7% (inactive). On to `O=C(/C=C/c1cccc(O)c1)c1cccc(-n2cc(-c3ccccc3)[nH]c2=O)c1`, for which the growth was 42.1% (inactive). Under `COc1ccc(C2=CC(c3ccc(OC)cc3Br)N3C=CSC3=N2)cc1` (configuration not stated) stands 61.4% (inactive); under `NC(=S)NNC1CCCCC1`, 67.3% (inactive); under `O=C(Nc1ccc(Cl)cc1F)c1ccccc1O`, 19.9% (inactive). As to `N#Cc1c(-c2ccc(Cl)cc2)c(C#N)c2c(C#N)c(N)nn2c1N`, the growth is 85.8% (inactive).

For `CN1CCN(c2ccc(C(=O)Nc3cccc(C#Cc4cccc5[nH]nc(N)c45)c3)cc2C(F)(F)F)CC1`, the growth was -36.1% (active). As to `N#Cc1nnn(-c2ccc(S(N)(=O)=O)cc2)c1NCC(=O)c1ccccc1`, the growth is 88.4% (inactive). As for `COC(=O)C1=COC(C)C2C[n+]3ccc4c([nH]c5ccccc54)c3CC12` (configuration not stated), the figure is 106% (inactive) and 103% (inactive); as for `COC(=O)C(CSC(c1ccccc1)(c1ccccc1)c1ccccc1)NC(=O)C(CC(N)=O)NC(=O)OCc1ccccc1` (configuration not stated), -7.75% (active); as for `O=c1[nH]c([C@@H]2CCCN2)nc2c1oc1ccc(Cl)cc12`, 101% (inactive). Under `Cc1nc2c(=O)[nH]c(SCC(=O)Nc3cccc(F)c3)nc2[nH]c1=O` stands 105% (inactive); under `CC[C@]12CN3CCc4c([nH]c5ccccc45)[C@@](C(=O)OC)(c4cc5c(cc4OC)N(C)[C@H]4[C@@](O)(C(=O)OC)[C@H](OC(C)=O)[C@]6(CC)C=CCN7CC[C@]54[C@@H]76)CC(C3)[C@H]1O2` (some centres not stated), -1.28% (active); under `COc1c(B(O)O)cccc1-c1nc2ccc3[nH]ncc3c2c2c1CCC2`, 61.6% (inactive). Take `COc1cc(-c2cc(=O)oc3cc(O)ccc23)c(OC)c2c1OCO2`: the growth is 103% (inactive). Consider `O=C(Nc1ccccc1)Oc1c(Cl)c(Cl)c(Cl)c(Cl)c1Cl`, for which the growth was 86.8% (inactive) and 92.2% (inactive). Under `O=C1/C(=C/c2ccccc2)SC(=S)N1CCc1ccc(O)cc1` stands 94.9% (inactive); under `CCOC(=O)C(CCC#N)(CCC#N)C(=O)OCC`, 103% (inactive); under `COC(=O)CCC(=O)C(=O)OC`, -21% [10 mM] (active). `COc1ccc(/C=C/c2nc(Nc3ccc(Cl)cc3)c3ccccc3n2)cc1`: the growth is -11.3% (active). Under `CC(C)OC(=O)N1CCOCC1` stands 116% (inactive); under `CCCCN1C(=O)c2cccc3c(-c4ccc5c(c4)ncn5C4CCCCC4)ccc(c23)C1=O`, 99.7% (inactive). As for `COC(=O)[C@]12CCC(C)(C)C[C@H]1C1=CC[C@@H]3[C@@]4(C)C/C(=C/c5cccnc5)C(=O)C(C)(C)[C@@H]4CC[C@@]3(C)[C@]1(C)CC2`, the figure is -13.5% [100 µM] (active); as for `C=CCSc1nc2ccccc2cc1/C=N/O`, 92.1% (inactive); as for `c1ccc(CNc2c3ccccc3nc3ccccc23)cc1`, 43.8% (inactive).

For the compound `CC/C(=C(/c1ccc(Cl)cc1)c1ccc(OCCN2CCCC2)cc1)c1ccc(OC)cc1`, the growth was 65.1% (inactive). Under `O=C1Nc2ccccc2/C1=C\c1nc(-c2ccccc2F)n2ccccc12` stands 73.4% (inactive); under `COc1cc(C2NC(=O)C(C#N)=C(Nc3cccc(C)c3)S2)ccc1O` (configuration not stated), 84% (inactive). For `C=C1C(=O)O[C@H]2[C@H]1CC/C(COC(=O)NCc1cc[nH]c1)=C\CC[C@@]1(C)O[C@@H]21`, the growth is -6.94% (active).

With `COc1ccc(/C(C)=C(\c2ccc(Cl)cc2)c2ccc(OCCN3CCCCC3)cc2)cc1F`, the growth was -14% (active).

Turning to `CC(C)Cc1ccc(C(C)C(=O)NCc2ccc(Cn3c(=O)sn(CCCCl)c3=O)cc2)cc1` (configuration not stated), the growth is 102% (inactive) and -23.6% (active). As for `COc1ccc(C(=O)C(O)c2ccc(OC)cc2)cc1` (configuration not stated), the figure is 97.2% (inactive) and 94.5% (inactive).

`Nc1n[nH]c2ccc([C@@H]3Nc4cc5c(cc4[C@H]4C6CCC(C6)[C@@H]34)C(=O)NC5)cc12` (some centres not stated): the growth was -39.2% (active). Under `OCCOc1c(Cl)cc(Cl)cc1Cl` stands 118% (inactive); under `CCOC(=O)N1CCN(CCCCOc2ccc(C(C)(C)CC)cc2)CC1`, 79.1% (inactive).

With `CCCC1(CN2c3ccccc3Sc3ccc(Cl)cc32)CCN(CC)C1` (configuration not stated), the growth is 31.8% (inactive). Under `Cc1cc2c(c(=O)o1)C(c1ccc(OC(=O)N3CCOCC3)cc1)C(C#N)=C(N)O2` (configuration not stated) stands 104% (inactive). As for `O=C(/C=C/C=C/c1ccccc1)c1ccco1`, the figure is -38.2% (active); as for `CN1CCN(c2nc(-c3cccc4ccccc34)nc3sc4c(c23)CCCCCC4)CC1`, 91.6% (inactive).

Consider `Cc1ccc(/C=C/C(=O)c2ccc(N)cc2)c(C)c1`, for which the growth is 60.3% (inactive).

For the compound `Cc1ccc2nc3c(n2c1)C(=O)C(=O)c1ccccc1-3`, the growth was -59.1% (active).

With `O=c1oc2ccc([N+](=O)[O-])cc2cc1Br`, the growth was 105% (inactive).

Take `COc1cc(NCCN=C(N)NC(N)=NC(C)C)c2ncccc2c1`: the growth is 74.8% (inactive). In the case of `CCN(CC)c1ccc(/C=C/c2ccc3cc(C)ccc3[n+]2CC)cc1`, the growth was -41.5% (active). Under `Cn1c2c(Cl)c(Cl)ccc2c2ccn3c(=O)c4ccccc4nc3c21` stands 106% (inactive).

As for `O=C1Nc2cc(-c3ccncc3)ccc2/C1=C/c1ccc[nH]1`, the growth is 99.9% (inactive). Under `CCCCN(CCCC)CCCNc1c2c(nc3ccc(Cl)cc13)CCCC2` stands 89% (inactive); under `C=C1C(=O)O[C@H]2[C@H]1CC/C(COC(=O)/C=C/C(=O)NCc1ccc(Cn3c(=O)sn(-c4ccccc4)c3=O)cc1)=C\CC[C@@]1(C)O[C@@H]21`, -54.7% (active); under `O=C1C(Cl)=C(Nc2ccc3cn[nH]c3c2)C(=O)c2ccccc21`, -69.2% (active). As for `N#Cc1c(-c2ccc(C(F)(F)F)cc2)cc(NCC2CCS(=O)(=O)CC2)n2c1nc1ccccc12`, the figure is 88.5% (inactive); as for `COc1ccc(/C=N\Nc2ccc([N+](=O)[O-])cn2)cc1OC`, 100% (inactive).
